Screening results deposited in PubChem by National Center for Advancing Translational Sciences (NCATS).
HepG2 viability – counter-screen for TGF-b inhibitors: cytotoxicity in HepG2 cells; HepG2 CAGA-GFP viability, ATP luminescence, 18 h; Potency, µM (doses to about 46.1 µM), usual class: cytotoxic; 410,000 tested, 0.76% active
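HepG2 CAGA-GFP cells (1000/well, DMEM with 1% FBS) received compound, then TGF-beta at 500 pg/mL final, and were incubated 18 hours at 37 degrees C. Viability was read by CellTiter-Glo luminescence. Media-only wells were set as complete cell-killing and DMSO as no toxicity.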
HT1080 IDH1KD tx – toxicity to HT-1080 IDH1 knockdown cells (counter line); HT-1080 IDH1 knockdown viability, ATP luminescence, 48 h; Potency, µM (doses to about 46.1 µM), actives largely listed as cytotoxic; 360,000 tested, 2% active; AID 686971
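Knockdown cells (IDH1KD HT-1080) received compounds 2 h after plating at 750 cells/well and were kept 48 h at 37 °C in 5% FBS RPMI. A CellTiter-Glo luminescence read gave % activity for curve fitting.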
ATXN viability – viability counter-screen for ATXN expression inhibitors; Potency, µM (top dose mostly 56.7 µM), most hits filed as cytotoxic; S2 cells (HEK-293 line with an ATXN2-luciferase reporter) viability, CellTiter-Fluor protease fluorescence, 24 h; 400,000 tested, 0.49% active; note: nearly all actives have a fitted effect of over 40% in size
TGFb inhibitor – inhibitors of TGF-b signaling | HepG2 CAGA-GFP TGF-b/SMAD3 reporter, GFP fluorescence, 18 h; TGF-beta stimulated, 500 pg/mL final | Potency, µM (highest dose often 46.1 µM), actives largely listed as inhibitors | 410,000 tested, 1.2% active; note: nearly all actives have a fitted effect of over 65% in size
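HEPG2 CAGA-GFP, 1000 cells/well; 2 h settle, 37 C; cpd via pin tool; TGF-b 500 pg/mL final; 18 h, 37 C; GFP imaging ex488/em500-530; %Activity normalised to -TGF-b and +DMSO controls; CRC fit, curve class.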
HT1080NT lethal – kills 2HG-producing HT-1080-NT fibrosarcoma cells; AID 686970; 360,000 tested, 1.6% active; HT-1080-NT fibrosarcoma viability, CellTiter-Glo ATP luminescence, 48 h; Potency, µM (titrated, usually from 46.1 µM), most hits filed as cytotoxic;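 note: NT is the 2HG producing partner of a matched IDH1 knockdown line; nearly all actives have a fitted effect of over 55% in size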
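HT-1080-NT fibrosarcoma cells (2HG-overproducing), 750 cells/well in RPMI with 5% FBS, dosed after 2 h and incubated 48 h at 37C. CellTiter-Glo luminescence normalized to DMSO and no-cell wells; concentration-response curves fitted and classed.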
ATXN2 expr inh – reduces ATXN2 reporter expression in HEK-293 cells; HEK-293 ATXN2-luciferase reporter, luminescence, 24 h; Potency, µM (titrated, usually from 57 µM), actives largely listed as inhibitors; 360,000 tested, 0.72% active; note: nearly all actives have a fitted effect of over 55% in size
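ATXN2-luciferase reporter cells (luciferase flanked by upstream and downstream ATXN2 gene portions) were treated 24 h at 37 °C with compounds at up to 57 uM. SteadyGlo luminescence gave expression; GF-AFC fluorescence gave viability.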
A number is an active result; – = inactive; ? = inconclusive; · = not tested or not shown. Compounds with a hit are over-represented: about 3.8% of the library has one in this group of screens. Calls come from the whole dose curve; as a rule, active = well fitted curve in the direction sought with a large enough effect; inconclusive = small, poorly fitted or top-dose-only effect, or another doubt; inactive = no such curve, though single readings can be large; an effect the other way counts as inactive or inconclusive.

SMILES | HepG2 viability | HT1080 IDH1KD tx | ATXN viability | TGFb inhibitor | HT1080NT lethal | ATXN2 expr inh
Cn1c(N)c(C(=O)COC(=O)c2ccc([N+](=O)[O-])o2)c(=O)n(C)c1=O | – | – | – | 12.6µM | ? | –
Cc1[nH]c2ccccc2c1/C=C/c1cnc2ccccc2n1 | – | · | · | – | · | ·
Cc1ccc2nc(N/N=C/c3ccco3)cc(C)c2c1 | 11µM | – | – | ? | – | –
Cc1cccc(N2CCN(C(=O)c3ccncc3)CC2)c1C | – | 13µM | ? | – | 9.2µM | –
COc1ccc(S(=O)(=O)N(C(=O)c2ccncc2)c2ccc3oc4c(c3c2)CCCC4)cc1 | – | ? | ? | 11µM | – | –
Cc1cc(Br)ccc1OCCNCc1ccccc1 | – | ? | – | ? | ? | –
CCCC(=O)NC(c1ccc2c(c1)OCO2)c1cc(Cl)c2cccnc2c1O (stereo not drawn) | – | 3.7µM | – | ? | 8.2µM | 8.9µM
COc1cc2c(NC3CCN(C)CC3)nc(N3CCCN(C)CC3)nc2cc1OCCN(C)C | · | – | · | · | – | ·
Cc1oc2ccc(O)c(CN(C)Cc3ccccc3)c2c1C(=O)Nc1cccc(Cl)c1C | – | · | · | – | · | ·
COc1ccc(-c2ccc(C(=O)NCc3ccco3)c3occc23)c(C)c1 | – | ? | – | ? | ? | –
CCc1ccc(-n2c(SCc3ccccc3C)nc3[nH]ncc3c2=O)cc1 | 22µM | · | · | · | · | ·
Cc1cc(C)c2oc(-c3cccc(NC(=O)COc4ccc(Cl)cc4C)c3C)nc2c1 | – | · | · | – | · | ·
Cc1ccc(NC(=O)C2=C(c3ccccc3)S(=O)(=O)CCS2(=O)=O)cc1 | 7.1µM | 7.3µM | 11µM | 3.5µM | 10µM | ?
COc1cc(CNCCCCO)ccc1OCc1ccccc1F | – | – | – | – | – | –
C=CS(=O)(=O)N(Cc1ccccc1)[C@H](CO)CC(C)C | – | – | ? | – | – | –
CC(C)(C)c1nnc(NS(=O)(=O)c2cc(Cl)ccc2Cl)s1 | – | – | – | – | – | –
OCCN1C[C@H](O)[C@@H](O)[C@H](O)[C@@H]1CO | · | · | · | · | · | –
O=C(NC(c1cccnc1)c1ccc2c(c1)OCO2)C1CCN(CCOc2ccc(Cl)cc2Cl)CC1 (stereo not drawn) | – | 18µM | ? | ? | ? | ?
Cc1ccc2oc(-c3cc(NC(=O)c4ccc5c(c4)OCCO5)cc(C)c3O)nc2c1 | – | · | – | – | · | –
CC1=NOC(=O)/C1=C\c1ccc(-c2cccc(Cl)c2)o1 | – | 18.4µM | ? | ? | ? | ?
CCn1c(CNC(C)=O)nnc1SCC(=O)c1ccc(Br)cc1 | 22µM | ? | – | – | 13µM | –
Cc1nc2c(sc3nc4c(cc32)COC(C)(C)C4)c(=O)n1CC(=O)NCc1ccco1 | – | ? | – | – | 7.08µM | –
O=C(Nc1ccc(C(=O)N2CCN(c3cccc(Cl)c3)CC2)cc1)c1nsc2ccccc12 | – | · | – | – | · | –
CCOC(=O)Nc1nc(-c2ccccc2)c(C(=O)c2ccccc2)s1 | – | 0.58µM | – | ? | 0.58µM | –
CCN1/C(=C/c2ccc3cc(C)ccc3[n+]2CC)Sc2ccccc21 | – | 11.6µM | · | – | 5.8µM | ·
SMILES | HepG2 viability | HT1080 IDH1KD tx | ATXN viability | TGFb inhibitor | HT1080NT lethal | ATXN2 expr inh
COc1ccccc1N1CCN(C(=O)C2c3ccccc3Oc3ccccc32)CC1 | – | 1.84µM | ? | ? | 4.11µM | –
Cn1ncc2c(Nc3ccc(Br)cc3)nc(Nc3ccc(Br)cc3)nc21 | – | 18µM | – | 11µM | ? | –
COc1ccc(O)c(C=Nc2cc(NC(C)=O)c(Cl)cc2Cl)c1 | – | – | – | – | – | –
C/C=C1\COC(C(=O)NCCN2CCCC2)(C(F)(F)F)C=C1C=C1CCCCC1 (stereo not drawn) | – | – | ? | ? | – | ?
O=C(Cc1ccccc1)NCc1ccc(-n2cccc2)cc1 | – | 5.8µM | – | ? | 5.2µM | –
Cc1cc(=O)oc2cc(OCC(=O)N/N=C/c3ccccc3O)ccc12 | – | – | – | – | – | –
CC(C)N1C/C(=C/c2ccsc2)C(=O)/C(=C/c2ccsc2)C1 | – | ? | · | 7.9µM | ? | ?
Cc1ccc(S(=O)(=O)N2CCCCC2)cc1NC(=O)Cn1ncc(Cl)c(Cl)c1=O | – | 14.6µM | ? | ? | 20.6µM | ?
Cc1nnc(N2CCC(C(=O)NCc3cccc(Cl)c3)CC2)c2nn(-c3ccccc3)c(C)c12 | – | · | ? | 11µM | · | ?
CCc1nc2cc(C(=O)NC3CCOC(C)(C)C3)cc(NC(=O)c3ccccc3OC)c2n1C (stereo not drawn) | · | · | – | · | · | ·
Cc1cc(Cl)c(OCCOCCN2CCCC(C)C2)c(Br)c1 (stereo not drawn) | – | ? | – | – | 18µM | –
COc1ccc(CCNC(=O)Nc2nc(C(N)Cc3ccccc3)cs2)cc1OC (stereo not drawn) | – | ? | – | – | ? | –
Fc1ccc(/C=C/c2nccc3ccccc23)cc1 | – | · | · | – | · | ·
